According to PubChem BioAssay (NCATS):
Inconclusive results are not listed. Active and inactive are the calls of the source. Calls come from the whole dose curve; as a rule, active = well fitted curve in the direction sought with a large enough effect; inconclusive = small, poorly fitted or top-dose-only effect, or another doubt; inactive = no such curve, though single readings can be large; an effect the other way counts as inactive or inconclusive.

Columns and labels:
[1] = Secretion counterscreen for inhibitors of the SERCaMP assay screened against the NCATS CANVASS Library (AID 1347390); settings: SH-SY5Y constitutive GLuc secretion, luminescence, 20 h; series mostly up to 76.6 µM;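 note: light from luciferase secreted into medium read as a measure of general secretion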
How it was run: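 SH-SY5Y cells expressing constitutively secreted GLuc, 1000 cells/well, attached 4 h at 37C, then exposed to compounds (0.001 - 77 uM, 11-pnt series) for 20 h. Coelenterazine added; luminescence read to flag secretory-pathway interferers.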

[2] = qHTS for activators of Nrf2/ARE signaling pathway screened against the NCATS CANVASS Library (AID 1347391); settings: ARE-bla HepG2, beta-lactamase reporter, 16 h; series mostly up to 46.1 µM; note: nearly all actives have a fitted effect of over 60% in size
Text: (§1) Natural products and their derivatives continue to be wellsprings of nascent therapeutic potential. However, many laboratories have limited resources for biological evaluation, leaving their previously isolated or synthesized compounds largely or completely untested. To address this issue, the Canvass library of natural products was assembled (https://tripod.nih.gov/canvass), in collaboration with academic and industry researchers, for quantitative high-throughput screening (qHTS) across a diverse set of cell-based and biochemical assays. The pure (>85% purity by liquid chromatography/mass spectrometry [LC/MS]) Canvass library of 346 natural products were submitted by 45 academic laboratories and companies around the world. […] The library was formatted into 1536-well plates and evaluated in 50 qHTS (in an 11-pnt concentration series) bioassays with broad scope of disease-relevant mechanisms. The resulting data set from 50 different assays was then systematically analyzed to identify overall trends and specific natural products with interesting biological activities. […]
Nrf2/ARE-screen assay protocol: 1. […] Fluorescence readout was obtained using the Envision plate reader (PerkinElmer) using a 405 nm excitation and 460 nm and 530 nm emission filters. […] Luminescence was measured using the ViewLux plate reader with clear emission filter and 2x binning, 1 sec exposure settings.

[3] = qHTS for activators of dead-cell proteases activity screened against the NCATS CANVASS Library (AID 1347392); settings: HepG2 cytotoxicity, dead-cell protease luminescence, 5 h; series mostly up to 46.1 µM;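 note: luminescence from protease leaking out of membrane-damaged cells cleaving impermeant substrate; rising signal means more cytotoxicity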
How it was run: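 Cytotoxicity in HepG2 cells was assessed by released protease cleaving AAF-aminoluciferin, with luminescence as signal. Exposure lasted 5 h at 37C across an 11-point series.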

[4] = qHTS for inhibitors of ER calcium dysfunction: SERCaMP assay screened against the NCATS CANVASS Library (AID 1347393); settings: SH-SY5Y GLuc-SERCaMP (Gaussia luciferase released on ER calcium loss) secretion, thapsigargin, luminescence; series mostly up to 76.6 µM;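 note: lower secreted reporter signal means inhibitor of ER calcium depletion; nearly all actives have a fitted effect of over 40% in size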
How it was run: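 qHTS in SH-SY5Y reporter cells: 16 h compound pretreatment, 4 h thapsigargin, then secreted Gaussia luciferase measured by luminescence.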

[5] = Vero-766 cells viability qHTS against the NCATS CANVASS Library: Counterscreen for Zika virus inhibition assay (AID 1347394); settings: Vero 766 viability, CellTiter-Glo luminescence, 72 h; series mostly up to 46.1 µM; note: nearly all actives have a fitted effect of over 60% in size
How it was run: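 Uninfected Vero 766 (African green monkey) cells, 1000/well, attached overnight, then exposed 72 h at 37C to compounds (11-point qHTS). Viability read by CellTiter-Glo luminescence; media-only wells served as 100% inhibition.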

[6] = qHTS for inhibitors of Wild type Zika virus screened against the NCATS CANVASS Library (AID 1347396); settings: Vero cells, Zika virus CPE, CellTiter-Glo, 72 h; series mostly up to 45.9 µM;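 note: ATP luminescence of surviving cells so rescue from viral cell killing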
Text: as §1, with “assays.” for “assays. The pure (>85% purity by liquid chromatography/mass spectrometry [LC/MS]) Canvass library of 346 natural products were submitted by 45 academic laboratories and companies around the world.”
Zika virus infection assay protocol: 1. […] In a biosafety cabinet, the desired MOI Zika virus was calculated and 2 uL of 2.5x Zika virus was dispensed into columns 1, 2 and 5 - 48 using the Multidrop Combi dispenser. […] Luminescence signal was obtained via the ViewLux plate reader (Perkin Elmer) using the clear emission filter and 1x binning, 2 seconds exposure settings.

[7] = Viability qHTS for inhibitors of the SERCaMP assay screened against the NCATS CANVASS Library (AID 1347400); settings: SH-SY5Y SERCaMP cells viability, CellTiter-Glo, 48 h; series mostly up to 92.2 µM; note: nearly all actives have a fitted effect of over 70% in size
How it was run: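 CellTiter-Glo luminescence measured cytotoxicity after 48 h at 37C of compound treatment (11-point series). Cells were SH-SY5Y-GLuc SERCaMP MJH297 derivatives, seeded at 1000 per well 4 h beforehand.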

[8] = Redox Reaction Profiling qHTS: Assay Interference Panel against the NCATS CANVASS Library (AID 1347401); settings: resazurin-DTT redox cycling, fluorescence, 15 min; series mostly up to 57.1 µM
How it was run: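 Quantitative HTS over an 11-point series was run in HEPES pH 7.3 with 50 mM NaCl, 200 uM DTT and 5 uM resazurin. Initial and 15-min resorufin fluorescence readings were taken.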

[9] = qHTS assay for small molecule disruptors of mitochondrial membrane potential screened against the NCATS CANVASS Library (AID 1347389); settings: HepG2 mitochondrial membrane potential, m-MPI red/green ratio, 1.5 h; series mostly up to 46.1 µM; note: nearly all actives have a fitted effect of over 60% in size
How it was run: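 Mitochondrial membrane potential in HepG2: 1 h compound treatment (11-point concentration series), 30 min m-MPI dye at 37C, then dual fluorescence of J-aggregates (ex 540/em 590) and monomers (ex 490/em 535); lower red/green ratio indicates depolarization.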

[10] = qHTS to identify inhibitors of the type 1 interferon - major histocompatibility complex class I in skeletal muscle: primary screen against the NCATS LOPAC collection (AID 1347405); settings: iHSKM muscle cells, IFN-b-induced MHC-I HiBiT luminescence, 24 h; series mostly up to 45.9 µM;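 note: human myoblasts with HiBiT tag on endogenous HLA-B stimulated by IFN-beta; lytic HiBiT luminescence reporting HLA-B protein level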
Text: Assay Submitter (PI): Travis B. Kinder Ph.D. & James Inglese Ph.D.
Assay Development and Screening Technology Laboratory (ADST)
National Center for Advancing Translational Sciences (NCATS), Rockville, MD
National Institute of Health (NIH), Bethesda, Maryland
Idiopathic inflammatory myopathies, collectively referred to as myositis, are a group of rare autoimmune diseases characterized by skeletal muscle inflammation, weakness, and usually accompanied by systemic pathologies of the skin, lungs, or vasculature. Current immunosuppressive therapies and glucocorticoids are often not curative and are accompanied by harsh side effects, especially in children with juvenile myositis. […] We conducted quantitative high throughput screening on 6,576 compounds (4,679 unique) through a series of cell-based assays to identify those that inhibit the IFN-stimulated expression of MHC class I in muscle precursor cells (myoblasts). […]
The primary screen utilized CRISPR/Cas9 genome-engineering of immortalized human myoblasts, C25cl48, where a pro-luminescent reporter HiBit was fused to the C-terminus of endogenous MHC class I allele HLA-B*08:01 (HLA-B HiBit myoblasts). […] After 24 hrs of treatment, cells were assayed by Nano-Glo HiBiT Lytic Detection System (Promega) and luminescence measured by a ViewLux 1430 Ultra HTS (Perkin Elmer). […]

Measured: outcome

CC1=C2C(=O)O[C@@H](c3ccoc3)[C@]2(C)CCC1
not listed: [9] | [10]
inactive: all other assays above

C/C=C/C=C/C(CC(=O)O)Nc1ccc(C=O)cc1 (stereo not drawn)
not listed: [10]
inactive: all other assays above

CN1Cc2c(N)cccc2C(c2ccccc2)C1 (stereo not drawn)
inactive: [10]
